From publication PMC5540273 (PLoS ONE, 2017)

Key:
Details in all cases: concentration: 1 μM, replicates: in singlicate; n = 1
ALK = tested on: ALK
AMPK-alpha1 = tested on: T1, AMPK-alpha1
T1 construct: gene PRKAA1

AMPK-alpha2 = tested on: T2, AMPK-alpha2
T2 construct: gene PRKAA2

ANKK1 = tested on: ANKK1
ARK5 = tested on: T3, ARK5
T3 construct: gene NUAK1

ASK1 = tested on: T4, ASK1
T4 construct: gene MAP3K5

ASK2 = tested on: T5, ASK2
T5 construct: gene MAP3K6

AURKA = tested on: AURKA
AURKB = tested on: AURKB
AURKC = tested on: AURKC
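Also: KINOMEscan kinase panel screen.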

SMILES | %Inh (ALK) [%] | %Inh (AMPK-alpha1) [%] | %Inh (AMPK-alpha2) [%] | %Inh (ANKK1) [%] | %Inh (ARK5) [%] | %Inh (ASK1) [%] | %Inh (ASK2) [%] | %Inh (AURKA) [%] | %Inh (AURKB) [%] | %Inh (AURKC) [%]
COc1cc(Nc2ccnc3ccc(C(F)(F)F)cc23)cc(OC)c1OC [GW577382] | 22 | 0 | 25 | 12 | 10 | 6 | 19 | 49 | 0 | 7
Cc1cccc(-c2cc(-c3c[nH]nc3-c3ccccn3)ccn2)c1 [GW679395] | 30 | 0 | 0 | 0 | 0 | 5 | 0 | 8 | 15 | 0
Nc1n[nH]c2ncc(-c3ccccc3)cc12 [SB-517081] | 38 | 0 | 0 | 28 | 2 | 0 | 0 | 21 | 64 | 27
COc1ccc(-c2cc3c(C)nc(N)nc3n([C@H]3CC[C@H](OCCO)CC3)c2=O)cn1 | 0 | 5 | 2 | 0 | 0 | 11 | 0 | 0 | 0 | 7
CCc1nc(-c2cccc(C)c2)c(-c2ccncc2)s1 | 0 | 0 | 0 | 0 | 17 | 0 | 0 | 0 | 13 | 0
Nc1nc(-c2ccccc2F)c(-c2ccnc3ccccc23)s1 [GW560459] | 31 | 0 | 1 | 16 | 0 | 3 | 0 | 0 | 5 | 17
CCCNC(=O)Nc1ccc(Oc2ncnc3ccn(C)c23)cc1 | 0 | 0 | 12 | 0 | 0 | 0 | 1 | 7 | 60 | 0
Cc1nnc(-c2ccc(C)c(-c3ccc(C(=O)O)cc3)c2)o1 [GW608005] | 1 | 0 | 0 | 0 | 11 | 0 | 0 | 0 | 0 | 6
COC(=O)c1c(-c2ccccc2)c2cc(Br)ccc2c(=O)n1Cc1ccc(S(C)(=O)=O)cc1 | 52 | 15 | 9 | 0 | 11 | 2 | 0 | 35 | 20 | 0
COc1cc2nccc(Nc3cccc(Oc4ccccc4)c3)c2cc1OC.Cl [GW284543] | 1 | 12 | 0 | 0 | 0 | 0 | 0 | 5 | 0 | 0
CCCC(=O)Nc1n[nH]c2ncc(-c3cccc4ccccc34)cc12 [SB-642057] | 29 | 37 | 19 | 7 | 6 | 9 | 9 | 6 | 24 | 16
Nc1ncnc2c1ncn2-c1cccc(F)c1 [SKF-97560] | 43 | 0 | 0 | 17 | 2 | 18 | 35 | 0 | 6 | 0
Cc1ccccc1COc1cc(-n2cnc3cc(Cl)ccc32)sc1C(N)=O [GW813349] | 23 | 0 | 3 | 26 | 0 | 18 | 0 | 26 | 2 | 31
Nc1nc(N)c2nc(-c3ccccc3)[nH]c2n1 [SKF-12778] | 0 | 17 | 14 | 63 | 73 | 7 | 15 | 3 | 13 | 1
CCC(=O)c1c(-c2ccccc2)c2cc(Cl)ccc2c(=O)n1Cc1cc(S(C)(=O)=O)n(CC(N)=O)n1 | 0 | 0 | 0 | 0 | 0 | 0 | 0 | 0 | 0 | 0
COc1cc2ncn(-c3cc(OCc4ccc(S(C)(=O)=O)cc4)c(C(N)=O)s3)c2cc1OC [GW869979] | 26 | 0 | 0 | 20 | 0 | 18 | 37 | 0 | 0 | 0
Cc1c(Cn2c(C)nn3c(=O)cc(N4CCO[C@H](C)C4)nc23)cccc1C(F)(F)F [GSK2373690] | 22 | 0 | 27 | 0 | 2 | 11 | 15 | 0 | 27 | 30
COc1ccc(Nc2nccc(N3CCC(NS(=O)(=O)c4ccc(NC(C)=O)cc4)C3)n2)cc1 (stereo not shown) [GSK1379729] | 16 | 20 | 17 | 8 | 25 | 7 | 9 | 7 | 14 | 30

SMILES | %Inh (ALK) [%] | %Inh (AMPK-alpha1) [%] | %Inh (AMPK-alpha2) [%] | %Inh (ANKK1) [%] | %Inh (ARK5) [%] | %Inh (ASK1) [%] | %Inh (ASK2) [%] | %Inh (AURKA) [%] | %Inh (AURKB) [%] | %Inh (AURKC) [%]
Nc1nccc2scc(-c3ccc4c(c3)CCN4C(=O)Cc3ccccc3)c12 [GSK2576924] | 0 | 0 | 21 | 21 | 9 | 6 | 0 | 9 | 16 | 25
CCS(=O)(=O)c1ccc(OC)c(Nc2ncc(-c3ccc(F)cc3)o2)c1.Cl [GW591947] | 22 | 8 | 17 | 7 | 3 | 0 | 0 | 3 | 0 | 26
Cc1nc(N(C)[C@H]2CN(C(=O)CC#N)CC[C@H]2C)c2cc[nH]c2n1 | 0 | 0 | 0 | 0 | 0 | 0 | 0 | 0 | 0 | 0
COc1ccc(CNC(=O)NC2CCN(c3ccnc(Nc4ccc(F)cc4)n3)C2)cc1 (stereo not shown) [GSK1379706] | 0 | 0 | 0 | 8 | 16 | 11 | 0 | 35 | 20 | 19
Cc1ccc(Oc2ccc(Nc3ncnc4cc[nH]c34)cc2C)cn1 | 7 | 0 | 14 | 5 | 0 | 0 | 0 | 20 | 0 | 10
COc1cc2ncn(-c3cc(OCc4ccncc4Br)c(C(N)=O)s3)c2cc1OC [GW854278] | 0 | 7 | 0 | 5 | 0 | 6 | 6 | 0 | 20 | 20
COc1cc(Nc2nccc(N3CCC(NC(=O)C4COc5ccccc5O4)C3)n2)cc(OC)c1OC (stereo not shown) [GSK1379761] | 18 | 11 | 0 | 24 | 2 | 0 | 5 | 51 | 72 | 75
COc1ccc(-n2cnc3c(N)ncnc32)cc1 [SKF-97236] | 0 | 16 | 20 | 17 | 0 | 0 | 0 | 0 | 16 | 63
CCC(=O)c1c(-c2ccccc2)c2cc(Cl)ccc2c(=O)n1Cc1cc(S(C)(=O)=O)n(CCC(C)(C)O)n1 | 0 | 19 | 15 | 8 | 10 | 15 | 8 | 16 | 17 | 12
COC(=O)c1c(-c2ccccc2)c2cc(C)ccc2c(=O)n1Cc1ccccc1 | 0 | 0 | 0 | 0 | 4 | 0 | 0 | 0 | 9 | 0
COC(=O)c1c(-c2ccccc2)c2cc(Br)ccc2c(=O)n1Cc1ccc(NC(=O)CCC(=O)O)cc1 | 52 | 21 | 22 | 0 | 0 | 2 | 0 | 0 | 9 | 0
COc1cccc(C2=C(N(C)c3ccccc3)C(=O)NC2=O)c1 [SB-334865] | 24 | 6 | 13 | 0 | 1 | 18 | 0 | 11 | 32 | 0
COc1cc2ncn(-c3cc(OCCCc4ccccc4)c(C(N)=O)s3)c2cc1OC [GSK205189] | 0 | 28 | 0 | 0 | 0 | 0 | 0 | 0 | 18 | 45
Nc1n[nH]c2nnc(-c3ccccc3)c(-c3ccccc3)c12 [GW554060] | 35 | 0 | 14 | 0 | 9 | 0 | 4 | 0 | 35 | 13
Cc1nnc(-c2ccc3ncn(-c4ccc(S(C)=O)cc4)c3c2)o1 (stereo not shown) | 6 | 0 | 2 | 0 | 21 | 0 | 0 | 21 | 10 | 5
C[C@@H]1CC[C@H](C(=O)NC2CCCCC2)CN1c1cc(-c2ccc3c(N)n[nH]c3c2)nc(N)n1 [GSK2291363] | 29 | 7 | 14 | 20 | 6 | 9 | 7 | – | 24 | 69
COc1ccc(-c2cc3c(C)nc(N)nc3n([C@H]3CC[C@H](O)CC3)c2=O)cn1 | 0 | 0 | 0 | 0 | 4 | 6 | 0 | 0 | 0 | 0
